The values that follow are results of earlier work, collected in PubChem BioAssay AID977611.

About 3,900 (100%) of roughly 3,900 compounds were called active. Cut-off not given; nearly all actives show Kd up to about 4200 µM. The set was probably picked from earlier hits. This is one part of the list. Starred links: 1 amine or outer side, 2 acyl side, 3 side chain; linkers in the order of their positions; H or OH if unused. *1 amine or outer side, *2 acyl side, *3 side chain or, on linkers, in order; H or OH if unused. Positions of bridges follow the written chain, without caps; N, C: chain ends. Where a SMILES comes first, the peptide text is derived from it. Non-standard residues stand in square brackets, D forms with d. Square brackets hold non-standard residues; d marks the D form. Residues, ends and D or L forms follow the SMILES beside them. Peptide text beside a SMILES is read from it. [ ]: non-standard residue; d: D form. Thr(P(OH)3+) = C[C@@H](O[P+](O)(O)O)[C@H](N)C(=O)O; X1 = C[C@](CCCCCC=[*:3])(N[*:1])C(=O)[*:2]; X2 = C[C@@](CCCCC=[*:3])(N[*:1])C(=O)[*:2]; Orn(CH(NH2)2) = NC(N)NCCC[C@H](N)C(=O)O; R8 = C=CCCCCCC[C@@](C)(N)C(=O)O; S5 = C=CCCC[C@](C)(N)C(=O)O; Abu = CC[C@H](N)C(=O)O

The nature of this data set: PubChem AID 977611. Particulars: PDB protein-ligand complexes, literature Kd.

On to H-GSYGHLSIGT-OH, for which, where the note is “protein: Sufu, PDB entry 4kmd”, the Kd (usually the equilibrium constant for the complex coming apart) is 3.86 µM (active). As for `OS(O)(O)CCNC1CCCCC1`, the dissociation constant (Kd) (protein: Interleukin-13 receptor subunit alpha-1, PDB entry 4hwb) is 0.00057 µM (active). Consider `C[C@H](N)C(=O)N[C@@H](CCCNC(N)N)C(=O)N[C@H](C(=O)N[C@@H](CCCC[N+](C)(C)C)C(=O)N[C@@H](CCC(N)=O)C(=O)N[C@H](C(=O)N[C@@H](C)C(=O)N[C@@H](CCCNC(N)N)C(=O)N[C@@H](CCCCN)C(=O)N[C@@H](CO)C(=O)N[C@H](C(=O)NCC(=O)NCC(=O)N[C@@H](CCCCN)C(=O)N[C@@H](C)C(=O)O)[C@@H](C)O)[C@@H](C)O)[C@@H](C)O`, for which the Kd (protein: bromodomain PHD finger transcription factor, PDB entry 2fuu) is 2.7 µM (active).

Consider `CC(=O)NCCCC[C@H](NC(=O)[C@H](CCCNC(N)N)NC(=O)[C@H](C)NC(=O)[C@@H](NC(=O)[C@H](CCC(N)=O)NC(=O)[C@H](CCCCN)NC(=O)[C@@H](NC(=O)[C@H](CCCNC(N)N)NC(=O)[C@H](C)N)[C@@H](C)O)[C@@H](C)O)C(=O)N[C@@H](CO)C(=O)N[C@H](C(=O)NCC(=O)NCC(=O)N[C@@H](CCCCN)C(=O)N[C@@H](C)C(=O)O)[C@@H](C)O`, for which, where the note is “protein: Histone acetyltransferase PCAF, PDB entry 2rnw”, the Kd is 1050 µM (active). For the molecule `O=C(O)c1ccc2cc[nH]c2c1`, the Kd (protein: Protease (Q7K, L33I, L63I, C67A, C95A mutation), PDB entry 4ej8) is 4.1 µM (active). For the molecule `CSCC[C@H](NC(=O)[C@H](C)N)C(=O)N[C@@H](CCCCN)C(=O)N[C@@H](CCCNC(N)N)C(=O)N[C@@H](Cc1cnc[nH]1)C(=O)NCC(=O)N[C@@H](CC(C)C)C(=O)N[C@@H](CC(=O)O)C(=O)N[C@@H](CC(N)=O)C(=O)N[C@@H](Cc1ccc(O)cc1)C(=O)N[C@@H](CCCNC(N)N)C(=O)NCC(=O)N[C@@H](Cc1ccc(O)cc1)C(=O)N[C@@H](CO)C(=O)O` (H-AMK[Orn(CH(NH2)2)]HGLDNY[Orn(CH(NH2)2)]GYS-OH), the equilibrium dissociation constant (Kd) (protein: I-Ag7, PDB entry 1f3j) is 6 µM (active). In the case of H-AHGMLKLYYGLS-OH, the Kd (protein: Syntaxin-6, PDB entry 4j2c) was 5.6 µM (active). `CC(C)C[C@H](NC(=O)[C@]1(C)CCC/C=C\CCC[C@](C)(NC(=O)[C@H](CCCNC(N)N)NC(=O)[C@H](CO)NC(=O)[C@H](Cc2ccc(O)cc2)NC(=O)[C@H](CCCNC(N)N)NC(=O)[C@H](CCCCN)NC(=O)[C@@H](N)CCCCN)C(=O)N[C@@H](CCC(N)=O)C(=O)N[C@@H](CC(C)C)C(=O)N[C@@H](CC(C)C)C(=O)N1)C(N)=O`: under “protein: EUKARYOTIC TRANSLATION INITIATION FACTOR 4E, PDB entry 4bea”, the Kd was 0.005 µM (active). For `CC[C@H](N)C(=O)N[C@H](C(=O)N[C@@H](Cc1ccccc1)C(=O)N[C@]1(C)CCCCC/C=C/CCCC[C@@](C)(C(=O)N[C@@H](CCC(N)=O)C(=O)N[C@@H](CC(N)=O)C(=O)O)NC(=O)[C@H](CC(C)C)NC(=O)[C@H](CC(C)C)NC(=O)[C@H](CCCNC(N)N)NC(=O)[C@H](Cc2c[nH]c3ccccc23)NC(=O)[C@H](CC(C)C)NC(=O)[C@H](CC(N)=O)NC1=O)[C@@H](C)O` (H-[Abu]TF[X1]NLW[Orn(CH(NH2)2)]LL[X2]QN-OH; staple (E) 4-11), under “protein: E3 ubiquitin-protein ligase Mdm2, PDB entry 3v3b”, the Kd is 0.055 µM (active). As to `CC(=O)N[C@H](C(=O)N[C@@H](CO)C(=O)N[C@@H](Cc1ccccc1)C(=O)N[C@]1(C)CCCCCC/C=C/CCC[C@@](C)(C(N)=O)NC(=O)[C@H](CC(C)C)NC(=O)[C@H](CC(C)C)NC(=O)[C@H](Cc2ccc(O)cc2)NC(=O)[C@H](Cc2c[nH]c3ccccc23)NC(=O)[C@H](Cc2ccc(O)cc2)NC(=O)[C@H](CCC(=O)O)NC1=O)[C@@H](C)O` (Ac-TSF[R8]EYWYLL[S5]-NH2; staple (E) 4-11), under “protein: E3 UBIQUITIN-PROTEIN LIGASE MDM2-M62A, PDB entry 4umn”, the Kd was 0.0631 µM (active). `COc1cc(-c2ccc3ncc(-c4cccc([C@@H](O)NCCN(C)C)c4)n3n2)ccc1O`: where the note is “protein: Death-associated protein kinase 1 DAPK1, PDB entry 4txc”, the Kd was 0.24 µM (active).

Consider `CC(C)[C@H](NC(=O)[C@H](C)NC(=O)[C@@H](NC(=O)[C@@H](N)CCCCN)C(C)C)C(=O)N[C@H](C(=O)N[C@@H](CCCNC(N)N)C(=O)N[C@H](C(=O)N1CCC[C@H]1C(=O)N1CCC[C@H]1C(=O)N[C@@H](CCCCN)C(=O)O)[C@@H](C)O[P+](O)(O)O)C(C)C` (H-KVAVV[Orn(CH(NH2)2)][Thr(P(OH)3+)]PPK-OH), for which the Kd (protein: anti-ptau heavy chain and anti-ptau light chain, PDB entry 4glr) is 0.00035 µM (active). As to `CC(C)C[C@H](NC(=O)CNC(=O)[C@H](CO)NC(=O)[C@@H]1CCCN1C(=O)[C@@H](N)CC(C)C)C(=O)N[C@@H](CC(C)C)C(=O)N[C@H](C(=O)N1CCC[C@H]1C(=O)N1CCC[C@H]1C(=O)N[C@@H](CCC(N)=O)C(=O)N[C@@H](CO[P+](O)(O)O)C(=O)NCC(=O)O)[C@H](C)O[P+](O)(O)O`, under “protein: Skp1-Fbw7, PDB entry 2ovq”, the Kd is 0.07 µM (active). As for `CC(C)C[C@H](NC(=O)[C@@H]1CCCN1C(=O)[C@@H]1CCCN1C(=O)[C@@H](NC(=O)[C@@H]1CCCN1C(=O)[C@H](CC(C)C)NC(=O)[C@@H](N)CC(C)C)[C@@H](C)O)C(=O)N[C@@H](CO)C(=O)N1CCC[C@H]1C(=O)N[C@@H](CO)C(=O)N[C@@H](CCCNC(N)N)C(=O)N[C@@H](CCCNC(N)N)C(=O)N[C@@H](CO)C(=O)NCC(=O)O` (H-LLPTPPLSPS[Orn(CH(NH2)2)][Orn(CH(NH2)2)]SG-OH), the Kd (protein: Bin1C SH3 domain, PDB entry 1mv0) was 93.3 µM (active).

`CC(C)[C@H](NC(=O)[C@H](CCCCN)NC(=O)[C@H](CCCNC(N)N)NC(=O)[C@H](CCCCN)NC(=O)[C@H](CCCCN)NC(=O)[C@H](CCCCN)NC(=O)[C@@H]1CCCN1C(=O)[C@@H]1CCCN1C(=O)[C@H](CO)NC(=O)CN)C(=O)NCC(=O)O` (H-GSPPKKK[Orn(CH(NH2)2)]KVG-OH): the Kd (protein: IMPORTIN SUBUNIT ALPHA-1A, PDB entry 4b8o) is 0.004 µM (active). Consider `CC(=O)N1CCC[C@H]1C(=O)N1CCC[C@H]1C(=O)NCC(=O)N1CCC[C@H]1C(=O)N1CCC[C@H]1C(=O)NCC(=O)N1CCC[C@H]1C(=O)N[C@H](C(=O)NCC(=O)N1CCC[C@H]1C(=O)N[C@@H](CCCNC(N)N)C(=O)NCC(=O)N1CCC[C@H]1C(=O)N1CCC[C@H]1C(=O)NCC(=O)N1CCC[C@H]1C(=O)N1CCC[C@H]1C(=O)O)[C@@H](C)O` (Ac-PPGPPGPTGP[Orn(CH(NH2)2)]GPPGPP-OH), for which the dissociation constant (Kd) (protein: HSP47, PDB entry 3zha) is 1 µM (active). Consider `CC(C)[C@H](NC(=O)[C@H](CO)NC(=O)[C@@H](NC(=O)[C@@H](N)CCCCN)C(C)C)C(=O)N[C@H](C(=O)N[C@@H](CCCNC(N)N)C(=O)N[C@H](C(=O)N1CCC[C@H]1C(=O)N1CCC[C@H]1C(=O)N[C@@H](CCCCN)C(=O)N[C@@H](CO)C(=O)N1CCC[C@H]1C(=O)N[C@@H](CO)C(=O)O)[C@H](C)O[P+](O)(O)O)C(C)C` (H-KVSVV[Orn(CH(NH2)2)][X1]PPKSPS-OH), for which the Kd (protein: Pin1 WWdomain, PDB entry 1i8h) was 29 µM (active). As to `CNC(CSSC[C@H](NC(=O)CC[C@H](N)C(=O)O)C(=O)NCC(=O)O)C(=O)NCC(=O)O` (some centres not stated), for the setting “protein: PUTATIVE AMINO ACID BINDING PROTEIN, PDB entry 4c0r”, the Kd was 12.2 µM (active). Consider `N[C@@H](CCC(=O)N[C@@H](CS)C(=O)NCC(=O)O)C(=O)O`, for which the Kd runs as follows: (protein: mitochondrial ABC transporter, Atm1, PDB entry 4myh) 23 µM (active); (protein: protein yqjG, PDB entry 4g0l) 6.5 µM (active). With H-SQEKFFQELFDS-OH, the Kd (protein: Peroxisomal Membrane Anchor Protein Pex14, PDB entry 2w85) is 9.17 µM (active).

As to `CC(C)C[C@H](NC(=O)[C@H](CC(C)C)NC(=O)[C@H](CCC(=O)O)NC(=O)[C@@H](N)CO)C(=O)N[C@@H](CCCCN)C(=O)N[C@@H](Cc1ccc(O)cc1)C(=O)N[C@@H](CC(C)C)C(=O)N[C@H](C(=O)N[C@H](C(=O)O)[C@@H](C)O)[C@@H](C)O` (H-SELLKYLTT-OH), the Kd (protein: the ligand binding domain (LBD) of the estrogen-related receptor ? (ERR?, NR3B1), PDB entry 1xb7) was 0.6 µM (active).
